Hits are enriched below; roughly 8.1% of the tested compounds scored in any of these assays.
Sfp inh – Sfp phosphopantetheinyl transferase inhibition; Q9F4F7; Biochemical Sfp PPTase activity, qHTS; Potency, µM, inactives show largest response in the series, negative = inhibition, usual class: inhibitors; hit rate 3.5% among 310,000;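 also: the enzyme is Sfp with the accession as filed and its product quenches rhodamine fluorescence; 0% = enzyme reaction without inhibitor and -100% = no enzyme wells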
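After 15 min at room temperature with compound, 15 nM Sfp received 5 uM rhodamine-CoA plus 12.5 uM BHQ-2-ybbR (50 mM Hepes pH 7.6, 10 mM MgCl2). Rate came from the fluorescence difference over 30 min, ex 525/em 598 nm.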
Epigenetic derep – derepresses silenced GFP reporter in murine cells | murine LDR cells, GFP reporter derepression, 30 h | Potency, µM (titrated, usually from 53.9 µM), for inactives: at the highest dose GFP activation, most hits filed as activators | hit rate 0.2% among 280,000; also: % of control where 0% means no effect; nearly all actives have a fitted effect of over 60% in size
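Readout is the number of GFP-expressing murine LDR cells, counted by cytometry following washing. Cells were treated with compound for 30 h at 37 C; the stably integrated CMV-GFP locus is normally silent.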
Gal4-VP16 FLuc – inhibits Gal4-VP16 luciferase reporter, ROR gamma counter-screen | Drosophila S2 Gal4-VP16 UAS-luciferase, luminescence, 20 h | Potency, µM (highest dose often 53.6 µM), for inactives: at the highest dose activity, negative = inhibition, most hits filed as inhibitors | hit rate 3.5% among 310,000 | AID 2546;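 also: Gal4-VP16 expression switched on by copper sulfate through the metallothionein promoter; % is scaled to controls: 0 for no effect and ±100 for the full control effect; nearly all actives have a fitted effect of over 50% in size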
PINK1 expr mod – PINK1 expression modulation; PINK1 immunofluorescence, high-content cytometry, 24 h; Potency, µM (doses to about 76.6 µM), for the others: at the highest dose activation (PINK1 increase), hits mostly activators; hit rate 0.2% among 410,000; active = well fitted activation curve with a large enough effect; inconclusive = small, poorly fitted or top-dose-only effect; cell line not stated here; also: % of control where 0% means no effect; nearly all actives have a fitted effect of over 65% in size
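Fluorescence from anti-PINK1 antibody, together with nuclear and cell stains, was scanned on a laser-scanning cytometer. Before staining, stable-line cells were incubated 24 hours with compounds at 5 concentrations; primary antibody 12 h at 10 degrees C.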
ClpP mod – qHTS Assay for Activators of ClpP; ATP-dependent Clp protease proteolytic subunit (Bacillus subtilis (strain 168)), P80244; purified B. subtilis ClpP, FRET peptide cleavage, 20 min; Potency, µM (top dose mostly 57.5 µM), for the others: at the highest dose activity change, negative = active; hit rate 1.9% among 340,000; AID 651965, 2013; active = well fitted falling curve with a large enough effect; inconclusive = small, poorly fitted or top-dose-only effect; inactive = no such curve, though single readings can be large or run the other way; also: the source files actives as falling curves though it sought activators and does not explain the sign; nearly all actives have a fitted effect of over 65% in size
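FRET quenching reversal measured ClpP activation: 10 microg/mL B. subtilis ClpP at pH 8 with the FRET-FV decapeptide, read at 430 nm after 320 nm excitation. The 20-min minus 0-min signal was scaled between DMSO/no-enzyme wells and ADEP (5.8 microM final).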
RORg inh – ROR gamma (mouse) transcription inhibition | P51450 | Drosophila S2 Gal4-RORgamma UAS-luciferase reporter, 20 h | Potency, µM (doses to about 53.6 µM), for the others: top-dose activity change, negative = inhibition, hits mostly inhibitors | hit rate 5.4% among 310,000 | AID 2551; also: % is scaled to controls: 0 for no effect and ±100 for the full control effect; nearly all actives have a fitted effect of over 60% in size
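Drosophila Schneider cells stably carrying a metallothionein-driven Gal4 DBD–ROR gamma fusion and a UAS-Photinus luciferase reporter were exposed to compound for 1 hr, then induced with copper sulfate (700 uM final) for 20 hr at ambient temperature before luminescence reading.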
An asterisk follows results filed as active; u = inconclusive; x = no result given; [ ] = remark or other dose. Unless noted, calls follow the shape of the dose curve; as a rule, active = well fitted curve in the direction sought with a large enough effect; inconclusive = small, poorly fitted or top-dose-only effect, or another doubt; inactive = no such curve, though single readings can be large; an effect the other way counts as inactive or inconclusive. Potency is read from the fitted curve at half-maximal effect.

SMILES | Sfp inh | Epigenetic derep | Gal4-VP16 FLuc | PINK1 expr mod | ClpP mod | RORg inh
O=C(CCN1CCN(C(c2ccccc2)c2ccccc2)CC1)N/N=C/c1ccc(O)cc1O | 5.2% | -1.0% | -19.4% | 2.6% | -4.2% | 14.1µM*
Cc1cc(C(=O)NCc2nnc3n2CCN(Cc2ccc(F)cc2F)CC3)c(C)o1 | x | x | x | -0.2% | x | x
Nc1c(C(=O)c2ccccc2)sc2snc(SCC(=O)c3ccccc3)c12 | 39.8µM* | 1.4% | 12.6µM* | 14.8% | -0.5% | 11.2µM*
COc1ccc(/C=C2\SC(=O)N(CC(=O)Nc3ccc(O)cc3)C2=O)cc1OC | -2.2% | x | -2.2% | 7.6% | x | -9.6%
O=C(COc1ccccc1C(=O)Nc1ccccc1)Nc1cccc([N+](=O)[O-])c1 | x | x | x | 1.6% | -3.8% | x
Cc1ccc(C(=O)N/N=C\c2sccc2C)cn1 | 15.2% | -2.0% | u | -0.2% | -0.4% | u
CCC(=O)Nc1cccc(-c2ccc(N3CCC(C)CC3)nn2)c1 | 6.4% | x | 3.98µM* | 2.8% | -5.7% | 2.51µM*
Cc1ccccc1C1(CC(=O)N2CCCC2c2nccs2)CC(=O)N(C2CCCC2)C1=O (stereo not drawn) | x | x | x | 0.5% | x | x
N/C(=N\OCc1ccccc1)c1nonc1N | -13.0% | -4.6% | u | 0.5% | -2.3% | u
CCOc1cc2[nH]c(=S)n(Cc3ccc(C)o3)c(=O)c2cc1OCC | -21.7% | 1.8% | 11.2µM* | u | 0.9% | 7.08µM*
CCc1ccc(NC(=O)Nc2nnc(N(C)C3CCCCC3)s2)cc1 | x | -4.0% | x | 1.9% | -1.5% | x
CCOC(=O)c1c(NC(=O)CCCOc2ccc(Cl)cc2)sc2c1CCC2 | x | -0.5% | x | 0.6% | -6.6% | x
Cc1ccc(NC(=O)c2nc[nH]c2C(=O)NCCN(CCNC(=O)c2[nH]cnc2C(=O)Nc2ccc(C)cc2)CCNC(=O)c2[nH]cnc2C(=O)Nc2ccc(C)cc2)cc1 | x | x | x | -0.4% | u | x
COc1ccc(NC(=O)NCCCCc2ccccc2)cc1 | 12.7% | x | 0.0% | -0.9% | 2.1% | 1.9%
COc1cccc2ccc(/C=C/c3ccc4c(c3)OCO4)nc12 | x | x | x | 0.9% | u | x
COc1ccc(C(=O)NNC2=C(C(=O)C(F)(F)F)CCC2)cc1 | 21.1% | -0.3% | u | 5.1% | x | 14.1µM*
O=C(COC(=O)c1ccc(S(=O)(=O)NCc2ccco2)cc1)Nc1ccccc1OC(F)F | 31.6µM* | -1.0% | -3.4% | 0.5% | 0.2% | -23.8%
Clc1ccc(CNc2cnccn2)cc1 | 17.0% | 1.1% | 27.7% | 0.2% | x | 13.3%
Cc1nc(CCN2C(=O)c3ccccc3C2=O)cs1 | 79.4µM* | -1.1% | 13.5% | -2.6% | -1.8% | u
Cc1cc(=O)[nH]c(N/N=C/C2=C(N3CCOCC3)C(=C\c3ccc(Cl)cc3)/CC2)n1 | 39.8µM* | 0.0% | u | u | 0.4% | u
CCOc1ccc(C(=S)N2CCCC2)cc1OCC | 56.2µM* | x | -1.2% | 0.2% | 0.4% | -0.9%
S=C(c1ccc(-c2ccc(Cl)c(Cl)c2)o1)N1CCOCC1 | 15.8µM* | -0.8% | 9.4% | x | -3.3% | 13.1%
Cc1cc(C)c(C)c(C(=O)C2OC(=O)C(C)(C)C(=O)C2(C)C)c1C (stereo not drawn) | 9.1% | 1.3% | -4.0% | 0.1% | -0.6% | -5.0%
Nc1nc(Nc2ccccc2)nc2c1ncn2[C@@H]1O[C@H](CO)[C@H](O)[C@H]1O | x | -0.2% | x | x | x | x
O=C(NN=C1CCCC1)c1ccc([N+](=O)[O-])cc1 | -13.0% | -0.5% | 0.1% | 1.1% | -3.1% | 11.2µM*
SMILES | Sfp inh | Epigenetic derep | Gal4-VP16 FLuc | PINK1 expr mod | ClpP mod | RORg inh
Cc1nc2ccccn2c1-c1csc(Nc2ccc(C(=O)O)cc2)n1 | -11.3% | x | 1.0% | 8.9% | -27.7% | 6.3%
CNC(=S)N/N=C/c1cc(C)n(-c2ccc(Cl)c(Cl)c2)c1C | -8.3% | -7.9% | 4.47µM* | -0.5% | -2.5% | 0.794µM*
CC1(C)C(C(=O)O)N2C(=O)CC2S1(=O)=O (stereo not drawn) | -21.0% | -7.8% | -4.3% | x | x | -5.1%
COc1ccc(NC(=O)c2cc(-c3ccccc3)nc3c2c(C)nn3-c2ccccc2)c(OC)c1 | -35.5% | 4.9% | -19.2% | u | 235.5% | -37.7%
CCCCCCCCCC[n+]1cccc2cc(Br)ccc21 | x | x | x | x | -1.2% | x
COCCN1C(=O)c2ccc(C(=O)Nc3nccs3)cc2C1=O | 13.8% | 0.0% | -4.3% | 1.7%[38.3 µM] | -0.2% | -32.5%
COc1ccc(CC(=O)NC(=S)Nc2ccc(S(=O)(=O)NC(C)(C)C)cc2)cc1 | 9.9% | 0.0% | -6.4% | -0.9% | -1.8% | 12.6µM*
Cc1nc2ccccn2c1C(=O)NC1CCCc2ccccc21 (stereo not drawn) | 10.3% | -3.9% | 12.6µM* | -0.8% | -19.8% | u
c1cc2ccc3ccc(-n4cnnn4)c4ccc(c1)c2c34 | -13.7% | u | -22.2% | 0.1% | 28.2µM* | u
COc1ccc(C(C[N+](=O)[O-])c2c(-c3ccccc3)cc3ccccn23)cc1 (stereo not drawn) | 11.3% | 0.7% | -14.8% | 6.3% | 3.7% | -9.7%
CCOc1cc(NC(=S)NCC2CCCO2)c(OCC)cc1NC(=O)c1ccc(C)cc1 (stereo not drawn) | -19.3% | 0.0% | 3.98µM* | 2.6% | 1.0% | 3.16µM*
COc1ccccc1C(=O)NNC(=O)c1nn(Cc2ccccc2)c(=O)c2ccccc12 | 11.6% | u | u | 9.3% | x | 6.31µM*
O=C(NC(=S)Nc1ccccc1N1CCOCC1)c1ccc(-c2cccc(Cl)c2)o1 | -1.7% | 3.1% | 5.62µM* | 16.7% | 11.0% | 2.51µM*
COc1ccc(NC(=S)N2CCC(Cc3ccccc3)CC2)cc1OC | 0.6% | x | 15.8µM* | 1.5% | 0.4% | 12.6µM*
S=C(NCc1ccco1)Nc1ccc(Br)cc1Cl | 12.6% | 2.4% | -25.2% | 2.6% | x | 12.6µM*
Cc1ccc(NC(=S)c2ccc3ccccc3n2)c(C)c1 | 22.4µM* | x | 7.94µM* | 4.8% | x | 2µM*
Oc1ccc(OCc2ccccc2)cc1 | 17.4% | 3.8%[16.9 µM] | 28.9%[17 µM] | x | x | 1.7%[2.98 µM]
COc1ccc(OC)c(/C=N/NC(=O)CCN2CCN(C(c3ccccc3)c3ccccc3)CC2)c1 | -16.9% | 0.0% | u | 0.4% | 28.2µM* | 10µM*
CC(C)(C)C(=O)NC(=S)NNC(=O)c1ccc(Cl)cc1Cl | 5.4% | -0.4% | u | 1.0% | x | 2µM*
CNc1cc(C)c(C#N)c2nc3ccccc3n12 | 5.7% | x | -8.1% | 2.0% | -6.5% | 16.6%

Bioassay records as filed in PubChem BioAssay.
